Test results from the supplement of paper PMC6607015.
Counter-ions that a name gives are not always drawn.

How the values were obtained:
Conditions in all cases: compound concentration in added solution (µM; 5 µl added to 20 µl cells): 10; 18 h
A431 [1] = experiment: LBPA endosome anti-LBPA integrated intensity (sum per cell), Z-score; higher = more LBPA staining
In short: (§1)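 In duplicate 384-well imaging plates, 3,500 HeLa MZ or A431 cells in 20 µl per well were seeded onto 5 µl of 10 µM compound solution. The cells were incubated for 18 h, fixed in 4% PFA and stained with 6C4 anti-LBPA antibody, filipin, propidium iodide and CellTracker green before four 20× images were acquired per well. Values are AcuityXpress-normalised Z-scores of per-cell integrated LBPA or filipin intensity, obtained by MetaXpress segmentation over the whole cell or in LBPA endosomes.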

HeLa MZ [2] = experiment: as above
In short: as §1

A431 [3] = experiment: whole-cell filipin (free cholesterol) integrated intensity, Z-score; higher = more cholesterol staining
In short: as §1

HeLa MZ [4] = experiment: as above
In short: as §1

A431 [5] = experiment: filipin (cholesterol) integrated intensity within LBPA endosomes, Z-score; higher = more cholesterol in LBPA endosomes
In short: as §1

HeLa MZ [6] = experiment: as above
In short: as §1

SMILES	LBPA endosome anti-LBPA integrated intensity (z-score) (A431 [1])	LBPA endosome anti-LBPA integrated intensity (z-score) (HeLa MZ [2])	whole-cell filipin (z-score) (A431 [3])	whole-cell filipin (z-score) (HeLa MZ [4])	filipin (z-score) (A431 [5])	filipin (z-score) (HeLa MZ [6])
Cc1cccc(Nc2ccccc2C(=O)O)c1C [Mefenamic acid]	-0.573	-1.34	-0.793	-0.4	-0.497	-0.72
COc1ccc(Cl)cc1C(=O)NCCc1ccc(S(=O)(=O)NC(=O)NC2CCCCC2)cc1 [Glibenclamide]	-0.686	-1.35	-0.573	0.104	-0.559	-0.567
Nc1nc2c(ncn2COCCO)c(=O)[nH]1 [Acyclovir]	-0.598	-1.1	-1.13	-0.395	-0.557	-0.66
CO[C@@H]1[C@@H](O[C@@H]2O[C@H](C)[C@@H](O[C@H]3C[C@@](C)(O)[C@@H](OC(=O)CC(C)C)[C@H](C)O3)[C@H](N(C)C)[C@H]2O)[C@@H](CC=O)C[C@@H](C)[C@@H](O)/C=C/C=C/C[C@@H](C)OC(=O)C[C@H]1OC(C)=O [Josamycin]	0.115	-0.222	-0.459	-0.645	-0.106	-0.348
CCOC1O[C@H]([C@@H](COCc2ccccc2)OCc2ccccc2)[C@H](OCc2ccccc2)[C@H]1O (some centres not stated) [Tribenoside]	0.543	2.34	0.649	1.71	0.264	0.525
CN(C)CCCO[C@@H]1[C@H]2OC(C)(C)O[C@H]2O[C@@H]1[C@H](O)CO [Amiprilose hydrochloride]	-0.365	-0.384	-0.0258	-0.369	-0.415	-0.492
CC/C(=C(\c1ccccc1)c1ccc(OCCN(C)C)cc1)c1ccccc1 [Tamoxifen citrate]	2.11	0.441	0.819	0.438	2.05	2.47
CCN[C@H]1C[C@H](C)S(=O)(=O)c2sc(S(N)(=O)=O)cc21 [Dorzolamide hydrochloride]	-0.573	-0.633	0.0896	0.22	-0.481	-0.217
COc1cc(C(=O)NS(=O)(=O)c2ccccc2C)ccc1Cc1cn(C)c2ccc(NC(=O)OC3CCCC3)cc12 [Zafirlukast]	-0.518	-0.847	-0.458	-0.494	-0.486	-0.569
CC1=C(C(=O)O)N2C(=O)[C@@H](NC(=O)[C@H](N)c3ccccc3)[C@H]2SC1 [Cephalexin monohydrate]	-0.543	-0.797	-0.64	-0.482	-0.499	-0.511
Cc1cc2c(s1)Nc1ccccc1N=C2N1CCN(C)CC1 [Olanzapine]	0.0572	1.62	0.197	0.311	0.151	0.615
C[C@H]1O[C@H](O[C@H]2[C@H](O)[C@@H](O)[C@@H](O[C@H]3[C@H](O)[C@@H](O)C(O)O[C@@H]3CO)O[C@@H]2CO)[C@H](O)[C@@H](O)[C@@H]1N[C@H]1C=C(CO)[C@@H](O)[C@H](O)[C@H]1O (some centres not stated) [Acarbose]	-0.482	-0.645	-0.828	-0.123	-0.508	-0.442
O=C1CN(/N=C/c2ccc(-c3ccc([N+](=O)[O-])cc3)o2)C(=O)N1 [Dantrolene sodium salt]	-0.554	-0.147	-1.1	-0.944	-0.655	-0.686
Cc1nc2n(c(=O)c1CCN1CCC(c3noc4cc(F)ccc34)CC1)CCCC2 [Risperidone]	0.208	1.64	0.491	0.264	-0.0506	0.539
O=C1CN(/N=C/c2ccc([N+](=O)[O-])o2)C(=O)N1 [Nitrofurantoin]	-0.475	-1.22	-0.354	-0.515	-0.501	-0.575
O=C(CCCN1CCC(O)(c2ccc(Cl)cc2)CC1)c1ccc(F)cc1 [Haloperidol]	2.66	2.75	1.61	0.834	2.42	2.21
CC(C(O)c1ccc(O)cc1)N1CCC(Cc2ccccc2)CC1 (configuration not stated) [Ifenprodil tartrate]	0.387	-0.296	0.502	0.445	0.406	0.378
CCOC(=O)[C@H](CCc1ccccc1)N[C@@H](C)C(=O)N1CCC[C@H]1C(=O)O [Enalapril maleate]	-0.644	-2	-1.09	-0.795	-0.578	-0.713
c1ccc(CC2=NCCN2)cc1 [Tolazoline hydrochloride]	-0.404	0.69	-0.609	-0.502	-0.487	-0.331
Cc1onc(-c2c(F)cccc2Cl)c1C(=O)N[C@@H]1C(=O)N2[C@@H]1SC(C)(C)[C@@H]2C(=O)O [Flucloxacillin sodium]	-0.384	0.147	-0.112	-0.558	-0.348	-0.62
Nc1nc2ccc(OC(F)(F)F)cc2s1 [Riluzole hydrochloride]	-0.418	-0.758	-0.48	-0.459	-0.501	-0.474
Nc1ccccc1S(N)(=O)=O [2-Aminobenzenesulfonamide]	-0.461	-0.0157	-0.474	-0.217	-0.417	-0.589
